Inconclusive results are not listed. The source made the active and inactive calls. Rule for the calls: active = hit-call score of the fitted dose curve at least 0.9, where 1 is the maximum; inconclusive = response in the unintended direction; inactive = score below 0.9.
Each compound was assayed against human Epidermal Growth Factor Receptor (EGFR), EGFR (gene 1956) (UniProt P00533) (assay: NVS_ENZ_hEGFR: NovaScreen (NVS) Enzymatic Assay for human Epidermal Growth Factor Receptor (EGFR) (AID 2283151)).
Method: NVS_ENZ_hEGFR is a biochemical, single-readout assay that uses extracted gene-proteins in a cell-free assay. Measurements were taken 1 hour after chemical dosing in a 384-well plate.NVS_ENZ_hEGFR is one of one assay component(s) measured or calculated from the NVS_ENZ_hEGFR assay. It is designed to make measurements of enzyme activity, a form of enzyme reporter, as detected with fluorescence intensity signals by Fluorescence and electrophoretic mobility shift technology.Data from the assay component NVS_ENZ_hEGFR was analyzed into 1 assay endpoint. This assay endpoint, NVS_ENZ_hEGFR, was analyzed in the positive analysis fitting direction relative to DMSO as the negative control and baseline of activity. Using a type of enzyme reporter, loss-of-signal activity can be used to understand changes in the enzymatic activity as they relate to the gene EGFR. Furthermore, this assay endpoint can be referred to as a primary readout, because this assay has produced multiple assay endpoints where this one serves a enzymatic activity function. To generalize the intended target to other relatable targets, this assay endpoint is annotated to the kinase intended target family, where the subfamily is receptor tyrosine kinase.
Binding assays used specific radioligands (tritiated, iodinated) with non-radioactive competitive displacement ligands in agonist or antagonist protocols (as indicated) and various reference compounds and inhibitors to titrate specific binding to receptors and transporters. Most enzyme assays (CYPs, kinases, phosphatases, proteases, HDACs) used recombinant protein and specific substrates (fluorescence mostly, some colorimetric and radioactive) and inhibitors, followed by a biochemical separation of substrate and product. All assays for the biochemical HTS were initially run in duplicate at a single concentration (10 uM for CYP450 assays and 25 uM for all others). […]

Chain of human Epidermal Growth Factor Receptor (EGFR), EGFR (gene 1956) (P00533 whole entry, looked up): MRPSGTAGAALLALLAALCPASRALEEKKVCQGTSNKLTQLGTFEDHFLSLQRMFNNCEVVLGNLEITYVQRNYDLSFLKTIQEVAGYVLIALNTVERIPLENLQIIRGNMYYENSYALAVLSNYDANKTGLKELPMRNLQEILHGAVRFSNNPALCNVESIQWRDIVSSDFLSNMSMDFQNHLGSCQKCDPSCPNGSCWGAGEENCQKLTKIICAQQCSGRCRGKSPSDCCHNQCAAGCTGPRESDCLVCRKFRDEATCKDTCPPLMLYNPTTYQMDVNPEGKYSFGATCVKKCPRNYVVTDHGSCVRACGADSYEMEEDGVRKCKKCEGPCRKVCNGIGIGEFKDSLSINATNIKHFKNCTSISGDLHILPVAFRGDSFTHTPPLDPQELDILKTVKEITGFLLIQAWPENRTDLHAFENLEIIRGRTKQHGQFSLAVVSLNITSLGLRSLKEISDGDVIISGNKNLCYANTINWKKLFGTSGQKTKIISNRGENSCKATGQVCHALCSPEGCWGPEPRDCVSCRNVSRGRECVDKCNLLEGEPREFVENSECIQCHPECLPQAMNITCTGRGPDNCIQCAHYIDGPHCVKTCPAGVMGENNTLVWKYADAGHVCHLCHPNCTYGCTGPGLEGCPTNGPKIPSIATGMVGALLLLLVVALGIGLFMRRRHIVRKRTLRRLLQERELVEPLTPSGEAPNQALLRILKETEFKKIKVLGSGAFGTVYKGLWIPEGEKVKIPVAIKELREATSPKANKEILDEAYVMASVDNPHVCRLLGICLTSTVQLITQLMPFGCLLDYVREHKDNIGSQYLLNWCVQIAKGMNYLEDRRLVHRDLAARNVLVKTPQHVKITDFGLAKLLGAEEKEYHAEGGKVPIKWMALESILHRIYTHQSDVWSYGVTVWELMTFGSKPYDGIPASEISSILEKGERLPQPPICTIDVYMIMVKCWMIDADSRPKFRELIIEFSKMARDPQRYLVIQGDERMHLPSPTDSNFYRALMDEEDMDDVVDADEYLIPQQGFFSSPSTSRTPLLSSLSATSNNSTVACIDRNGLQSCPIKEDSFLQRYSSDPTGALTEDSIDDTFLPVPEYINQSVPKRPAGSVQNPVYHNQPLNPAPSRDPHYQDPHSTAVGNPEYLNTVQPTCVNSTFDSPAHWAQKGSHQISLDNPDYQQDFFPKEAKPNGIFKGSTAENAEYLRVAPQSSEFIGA

| SMILES | outcome |
| --- | --- |
| O=C(O)C(F)(F)C(F)(F)C(F)(F)C(F)(F)C(F)(F)F | inactive |
| O=C(O)C(F)(F)C(F)(F)C(F)(F)C(F)(F)C(F)(F)C(F)(F)C(F)(F)C(F)(F)F | inactive |
| CC1=C2C[C@H]3[C@@H](CC=C4C[C@@H](O)CC[C@@]43C)[C@@H]2CC[C@]12O[C@@H]1C[C@H](C)CN[C@H]1[C@H]2C | inactive |

Reference: PubChem BioAssay (EPA / NIEHS)
